Source: PubChem BioAssay (Tox21)
“And” between values parts separate entries of the source, which are not always exact repeats. Equal entries are not always repeated. Results filed as inconclusive are left out. The source holds several records for some structures; these can differ, active in one and inactive in another. The source made the active and inactive calls. Unless noted, calls follow the shape of the dose curve; as a rule, active = well fitted curve in the direction sought with a large enough effect in the repeat runs; inconclusive = weak or mixed curves; inactive = no such curve, though single readings can be large; an effect the other way counts as inactive or inconclusive.

Tests used:
[1] = target: Luciferin 4-monooxygenase (Photinus pyralis) (UniProt P08659); experiment: qHTS assay to identify small molecule inhibitors of firefly luciferase (AID 1224835); also: nearly all actives have a fitted effect of over 25% in size; also: potency is read from the fitted curve at half-maximal effect
Sequence of Luciferin 4-monooxygenase (Photinus pyralis) (P08659 whole entry, looked up): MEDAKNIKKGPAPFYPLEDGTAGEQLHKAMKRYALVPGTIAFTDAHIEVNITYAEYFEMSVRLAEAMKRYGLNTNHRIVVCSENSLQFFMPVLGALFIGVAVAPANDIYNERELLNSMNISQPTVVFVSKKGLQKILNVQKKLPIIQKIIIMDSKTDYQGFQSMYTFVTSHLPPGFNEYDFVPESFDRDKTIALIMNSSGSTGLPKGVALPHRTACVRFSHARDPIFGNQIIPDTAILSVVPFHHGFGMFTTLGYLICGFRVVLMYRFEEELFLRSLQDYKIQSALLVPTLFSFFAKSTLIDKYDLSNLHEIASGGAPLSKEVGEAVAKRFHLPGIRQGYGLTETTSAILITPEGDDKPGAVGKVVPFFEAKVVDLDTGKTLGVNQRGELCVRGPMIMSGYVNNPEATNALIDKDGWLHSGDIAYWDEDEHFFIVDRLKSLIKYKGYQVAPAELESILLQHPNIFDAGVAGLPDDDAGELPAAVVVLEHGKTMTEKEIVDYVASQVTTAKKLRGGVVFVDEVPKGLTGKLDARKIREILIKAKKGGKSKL
Method in brief: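 Quantitative HTS format; KM concentrations of both substrates. Purified P. pyralis FLuc activity quantified from luminescence images.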

[2] = qHTS assay to identify small molecule agonists of the constitutive androstane receptor (CAR) signaling pathway - cell viability counter screen (AID 1224836); also: series mostly up to about 92 µM; nearly all actives have a fitted effect of over 45% in size
Method in brief: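 Fluorescence from CellTiter-Fluor indicates live cells after 23 h exposure. The human hepatoma line expresses hCAR and a CYP2B6-2.2kb reporter. Incubation medium contains 0.75 uM PK11195 (final).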

[3] = qHTS assay to identify small molecule antagonists of the constitutive androstane receptor (CAR) signaling pathway - cell viability counter screen (AID 1224837); also: series mostly up to about 92 µM; nearly all actives have a fitted effect of over 45% in size
Method in brief: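 Cytotoxicity counter-screen: CellTiter-Fluor fluorescence after 23 h compound exposure (15-point qHTS) in double-stable HepG2-CYP2B6-hCAR cells, with 50 nM CITCO added.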

[4] = target: Nuclear receptor subfamily 1 group I member 3 (Homo sapiens) (UniProt Q14994); experiment: qHTS assay to identify small molecule agonists of the constitutive androstane receptor (CAR) signaling pathway (AID 1224839); also: nearly all actives have a fitted effect of over 15% in size; also: potency is read from the fitted curve at half-maximal effect
Sequence of Nuclear receptor subfamily 1 group I member 3 (Homo sapiens) (Q14994 whole entry, looked up): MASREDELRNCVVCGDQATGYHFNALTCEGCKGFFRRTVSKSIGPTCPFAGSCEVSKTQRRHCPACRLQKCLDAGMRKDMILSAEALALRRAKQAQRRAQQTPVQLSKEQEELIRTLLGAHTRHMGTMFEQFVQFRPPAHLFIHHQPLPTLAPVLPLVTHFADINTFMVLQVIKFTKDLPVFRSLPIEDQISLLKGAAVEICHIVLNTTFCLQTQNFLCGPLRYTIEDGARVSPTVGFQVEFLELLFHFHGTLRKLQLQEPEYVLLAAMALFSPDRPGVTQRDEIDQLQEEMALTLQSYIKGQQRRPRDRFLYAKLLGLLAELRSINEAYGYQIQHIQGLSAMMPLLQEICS
Method in brief: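 Stable hCAR/CYP2B6-2.2kb HepG2 line in DMEM with 10% FBS; compounds (15 concentrations) and 0.75 uM PK11195 final, 24 h at 37 C/5% CO2, then ONE-Glo luminescence after 30 min.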

[5] = qHTS assay to identify small molecule antagonists of the estrogen related receptor signaling pathway with the pleiotropic PPARgamma coactivator (PGC) from Tox21 10K library - cell viability counter screen (AID 1224840; active = well fitted cell-killing curve with a large enough effect in the repeat runs, not every such curve was filed as active; also: nearly all actives have a fitted effect of over 40% in size)
Method in brief: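 Counter-screen for cytotoxicity: after 17.5 h compound exposure at 37 C, CellTiter-Fluor reagent added to PGC/ERR cells for 30 min and fluorescence read. Cells were seeded at 2,000 per well 6 h before dosing.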

[6] = qHTS assay to identify small molecule antagonists of the estrogen related receptor signaling pathway with the pleiotropic PPARgamma coactivator (PGC) from Tox21 10K library (AID 1224841; call rule not given here; also: actives are mostly falling curves and most rising ones were filed inactive; nearly all actives have a fitted effect of over 50% in size; also: potency is read from the fitted curve at half-maximal effect)
Method in brief: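 Luminescence (One-Glo, 30 min at room temperature) after 18 h compound treatment at 37 C of PGC/ERR reporter cells plated at 2,000 cells/well and settled 6 h beforehand.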

[7] = target: Thyrotropin receptor (Homo sapiens) (UniProt P16473); experiment: qHTS assay to identify small molecule agonists of the thyroid stimulating hormone receptor (TSHR) signaling pathway (AID 1224843; calls by dose curve; also: nearly all actives have a fitted effect of over 45% in size; also: potency is read from the fitted curve at half-maximal effect)
Sequence of Thyrotropin receptor (Homo sapiens) (P16473 whole entry, looked up): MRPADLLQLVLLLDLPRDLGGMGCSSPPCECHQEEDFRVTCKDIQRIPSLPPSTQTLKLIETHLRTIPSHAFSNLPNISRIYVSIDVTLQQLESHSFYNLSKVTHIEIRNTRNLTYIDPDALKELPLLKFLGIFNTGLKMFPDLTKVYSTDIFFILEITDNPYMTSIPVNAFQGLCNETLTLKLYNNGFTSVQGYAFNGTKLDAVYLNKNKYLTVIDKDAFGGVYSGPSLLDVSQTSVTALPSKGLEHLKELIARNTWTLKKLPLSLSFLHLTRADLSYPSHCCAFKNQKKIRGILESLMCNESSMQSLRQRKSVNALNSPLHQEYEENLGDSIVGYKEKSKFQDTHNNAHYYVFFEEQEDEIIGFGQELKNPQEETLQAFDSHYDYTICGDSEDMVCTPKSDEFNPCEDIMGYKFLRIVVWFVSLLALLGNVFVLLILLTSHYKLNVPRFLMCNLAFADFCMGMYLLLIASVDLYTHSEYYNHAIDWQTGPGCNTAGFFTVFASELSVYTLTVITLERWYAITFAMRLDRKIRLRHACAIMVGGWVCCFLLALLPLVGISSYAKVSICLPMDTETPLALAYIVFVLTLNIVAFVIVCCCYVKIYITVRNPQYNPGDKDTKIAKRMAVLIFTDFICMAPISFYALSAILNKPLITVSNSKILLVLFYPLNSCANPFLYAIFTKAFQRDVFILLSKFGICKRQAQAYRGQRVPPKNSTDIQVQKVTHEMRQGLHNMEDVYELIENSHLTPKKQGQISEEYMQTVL
Method in brief: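 Using 15 concentrations per compound in triplicate, cAMP production was monitored in TSHR-HEK293 cells after 30 min compound incubation at RT; HTRF reagents followed, with fluorescence intensity recorded after 1 h.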

[8] = qHTS assay to identify small molecule agonists of the hypoxia (HIF-1) signaling pathway - cell viability counter screen (AID 1224844; calls by dose curve; also: nearly all actives have a fitted effect of over 50% in size; also: potency is read from the fitted curve at half-maximal effect)
Method in brief: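 Cytotoxicity measured by CellTiter-Glo ATP luminescence in the wells also read for beta-lactamase signal. Cells were HRE-bla ME-180 (2,000/well, 0.5% dialyzed FBS), exposed to compounds for 17 h at 37C.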

[9] = qHTS assay to identify small molecule agonists of the estrogen related receptor signaling pathway with the pleiotropic PPARgamma coactivator (PGC) from Tox21 10K library (AID 1224842); also: nearly all actives have a fitted effect of over 15% in size
Method in brief: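 PGC/ERR reporter cells (NTP line) were seeded 2,000 per well, rested 6 h at 37 C/5% CO2, then pin-dosed with compounds in DMSO for 18 h at 37 C; luciferase read by One-Glo luminescence after 30 min at room temperature.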

Measured: Potency

O=S(=O)(Oc1ccc(Cl)cc1Cl)c1ccccc1
active: [1] 79.6 µM | [4] 15.6 µM and 48.6 µM
not listed: [9]
inactive: all other assays above

CCCCNC(N)=O
not listed: [7]
inactive: all other assays above

O=C(c1ccc(O)cc1)c1ccc(O)cc1O
inactive: [2] | [3] | [5] | [7]
active: [1] 71.8 µM and 39.9 µM | [4] 27.6 µM and 54.5 µM

COCC(C)O (stereo not drawn)
not listed: [4]
inactive: all other assays above

CN(CCOc1ccc(CC2SC(=O)NC2=O)cc1)c1ccccn1 (stereo not drawn)
70.6 µM (active) and inactive: [1]
not listed: [6] | [9]
inactive: all other assays above

CCc1ccc(O)cc1
inactive: all assays above

Cc1cc(=O)[nH]c(C(C)C)n1
inactive: all assays above

CCC(C)C=O (stereo not drawn)
4.32 µM (active) and inactive: [7]
not listed: [6] | [9]
inactive: all other assays above

CC1(C)O[C@@H]2C[C@H]3[C@@H]4C[C@H](F)C5=CC(=O)CC[C@]5(C)[C@H]4[C@@H](O)C[C@]3(C)[C@]2(C(=O)CO)O1
not listed: [4]
inactive: all other assays above

O=[N+]([O-])c1cccc(Cl)c1
6.74 µM (active) and inactive: [7]
not listed: [4]
inactive: all other assays above

C=C(C)C(=O)OCC(CC)(COC(=O)C(=C)C)COC(=O)C(=C)C
not listed: [6] | [9]
inactive: all other assays above

O=Nc1ccc(O)cc1
not listed: [6] | [9]
inactive: all other assays above

C=CC(=O)OCCCCCCCC(C)C
not listed: [6] | [9]
inactive: all other assays above

C/C=C(C)/C=C/C=C(C)C
not listed: [6] | [7] | [9]
inactive: all other assays above

c1ccc2ccccc2c1
not listed: [4]
inactive: all other assays above

CC(=O)CCc1ccccc1
inactive: all assays above

CCOC(=O)/C=C\C(=O)OCC
not listed: [4]
inactive: all other assays above

CC1(C)CC(N=C=O)CC(C)(CN=C=O)C1 (stereo not drawn)
not listed: [6] | [9]
inactive: all other assays above

CC(C)(N=C=O)c1cccc(C(C)(C)N=C=O)c1
48.2 µM (active) and inactive: [6]
inactive: all other assays above

O=S(=O)(O)CCS
inactive: all assays above

O=[N+]([O-])C(CO)(CO)CO
not listed: [4]
inactive: all other assays above

CN(C)c1cccc(O)c1
active: [1] 31.7 µM | [4] 62.1 µM
not listed: [6] | [9]
inactive: all other assays above

ClC1=C(Cl)C(Cl)(Cl)C(Cl)=C1Cl
active: [8] 11 µM and 6.17 µM
inactive: all other assays above

Cc1cc(Cc2ccc(N)c(C)c2)ccc1N
active: [4] 48.6 µM
inactive: [1] | [2] | [3] | [5] | [8]

Cc1ccc(C(=O)O)o1
not listed: [6] | [9]
inactive: all other assays above

O=C1CCCCC1
not listed: [7]
inactive: all other assays above

OC[C@@H](O)[C@H](O)[C@H](O)[C@@H](O)CO
not listed: [4]
inactive: all other assays above
